# Assay results from PubChem BioAssay AID463075 (University of Pittsburgh Molecular Library Screening Center, 2010).
# “And” between values parts separate entries of the source, which are not always exact repeats. Identical values can stand only once. Out of some 220,000 compounds screened, about 150 (0.068%) were called active. The list comes from a sample in which actives are over-represented; it also holds similar structures and randomly drawn compounds. Values without a mark were called inactive.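 How the source made its calls: active means activation, meaning protection from cell death, of at least 50% relative to plate controls; inactive means activation below 50%.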
# Experiment: rescue of FADD-deficient Jurkat cells from TNF-alpha death – single concentration, primary screen (AID 463075);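 further: necroptosis triggered by 40 ng/mL TNF-alpha added together with compound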
# Conditions: Jurkat FADD-/- TNF necroptosis rescue, ATP luminescence, 24 h; at 10 µM; active compounds read high; 0 = TNF only, 100 = no-TNF cells
row,Compound,activation (protection from cell death)
1,CCn1c(SCC(=O)Nc2sc(C)c(C)c2C#N)nnc1C1CC1,4.46%
2,CNC(=O)c1nnc(Cc2ccc(Cl)cc2)o1,5.11%
3,CC1COc2ccccc2N1S(=O)(=O)c1ccccc1 (stereo not given),-0.217%
4,CCN1C(=O)/C(=C2/Sc3ccc(OC)cc3N2C)SC1=Nc1ccc(C)cc1,-1.29%
5,CCN(CC)C(=O)CSc1nnc(CNc2ccc(F)cc2)n1Cc1ccco1,0.256%
6,CCc1cccc(CC)c1NC(=O)COc1ccccc1C(=O)c1cc(C#N)c(=O)n(C2CCCCC2)c1,1.06%
7,O=C(Cc1c(F)cccc1Cl)Nc1ccc(-n2cnnn2)cc1,0.184%
8,Cc1ccc(C(=O)/C=C/Nc2ccc(S(=O)(=O)Nc3onc(C)c3C)cc2)cc1,1.49%
9,Cc1cc([N+](=O)[O-])nn1Cc1ccc(F)cc1,76.6% (active)
10,Cc1nn(CC(=O)Nc2ccc3c(c2)OCO3)c(C)c1[N+](=O)[O-],0.0311%
11,Cc1cc([N+](=O)[O-])nn1CCCC(=O)Nc1cccnc1Cl,0.812%
12,COC(=O)c1ccc(CSc2ccccc2C)o1,6.63%
13,CCOC(=O)c1c(N)sc2c1CCCC2=O,-2.66%
14,NS(=O)(=O)c1ccc(NC(=S)NC(=O)c2cccc(Br)c2)cc1,-0.737%
15,COc1ccc(S(=O)(=O)Nc2ccc(F)cc2)c(C)c1C,-1.23%
16,c1ccc(C2c3[nH]c4ccccc4c3CCN2Cc2cccn2-c2cccnc2)nc1 (stereo not given),-0.81%
17,Cc1cccc(N2CCN(C(=O)/C=C/c3ccco3)CC2)c1C,-4.02%
18,Cc1cc(C(=O)COC(=O)C2CC2)c(C)n1-c1ccc(F)cc1,-0.153%
19,Cc1nnsc1C(=O)Nc1cccc(Cl)c1C,5.62%
20,O=C(c1cccnc1)N(c1cc2sc(=O)oc2c2ccccc12)S(=O)(=O)c1ccccc1,-6.46%
21,CCc1ccc(C2C(C#N)=C(N)N(N3CCOCC3)C3=C2C(=O)CC(C)(C)C3)s1 (stereo not given),0.137%
22,O=C(Cc1c(F)cccc1Cl)Nc1ncc([N+](=O)[O-])s1,59.9% (active)
23,Cc1ccc(NC(=O)c2ccc(Oc3ncccn3)cc2)cc1,-0.146%
24,COc1ccc(S(=O)(=O)N2CCN(C(=O)c3cc(C)oc3C)CC2)cc1,2.28%

row,Compound,activation (protection from cell death)
1,C=C(Cl)COC(=O)C1C2C=CC(C2)C1C(=O)O (stereo not given),-1.48%
2,CCOc1ccccc1NC(=O)C12CC3CC(C1)CC(c1ccc(C)cc1)(C3)C2,-1.89%
3,CCCC1(C(=O)OC)NC(c2ccco2)C2C(=O)N(C)C(=O)C21 (stereo not given),0.819%
4,CC(NC(=S)NNS(=O)(=O)c1ccc(C(C)(C)C)cc1)c1ccccc1 (stereo not given),5.41%
5,O=C(O)c1ccccc1-c1ccccc1C(=O)NCc1cccnc1,0.395%
6,O=C(C1=C[C@H](c2coc3ccccc3c2=O)C[C@H](OCc2ccc(CO)cc2)O1)N1CCOCC1,0.365%
7,CNC(=O)c1c(NC(NC(=O)c2ccco2)C(=O)c2ccc(Cl)cc2)sc2c1CCCC2 (stereo not given),0.421%
8,CC(C)Cc1ccc(C(C)C(=N)N)cc1 (stereo not given),0.316%
9,CN(C)Cc1ccc(F)cc1Sc1cc(Cl)ccc1Cl,0.603%
10,CCCCCCCNc1nc(Cl)nc(NCCO)n1,5.58%
11,O=C(N/N=C1\CCSC1)c1cc(Cl)ccc1O,-0.00524%
12,CCOc1cccc(C(=O)Nc2cnn(Cc3ccccc3)c2)c1,-1.07%
13,Cc1ccc(S(=O)(=O)NCCc2nnc3ccc(SCc4cccnc4)nn23)cc1,-0.101%
14,CN(C(=O)CSc1nc(C2CC2)nc2ccccc12)c1nc(-c2ccccc2)cs1,0.753%
15,CN(C)/C=C/C(=O)c1cnc2sccn2c1=O,-0.24%
16,CCOC(=O)CN(C(=O)COc1nc(-c2ccccc2)cc(C)c1C#N)c1ccc(F)cc1,0.588%
17,CCCOc1ccc(Cc2c(Cl)nc(SC)nc2NC)cc1,-4.22%
18,COC(=O)CCNC(=O)c1ccc2[nH]c(C)c(C)c2c1,-0.237%
19,COCCCNC(=O)C1CCC(CNS(=O)(=O)c2ccc(OC)cc2)CC1 (stereo not given),1.04%
20,CC(C)(C)C(=O)N1CCC[C@@]1(CO)C(=O)O,1.03%
21,c1ccc(-c2csc(N3CCc4ccccc4C3)n2)cc1,-3.03%
22,COc1ccccc1C(=O)CSc1cccc[n+]1[O-],-0.693%
23,O=C(Cc1ccccc1)N1N=C(c2ccncc2)CC1(O)C(F)(F)F (stereo not given),-1.22%
24,COc1ccc(NC(=O)C2=C(C)NC(=O)NC2c2ccccc2[N+](=O)[O-])cc1 (stereo not given),0.73%

row,Compound,activation (protection from cell death)
1,CCN(CC)c1ccc(C(=O)c2cnc(/N=C/N(C)C)s2)cc1,2.87%
2,COc1cc(OC)cc(C(=O)NC2CCN(C(=O)N3c4ccccc4Sc4ccccc43)CC2)c1,-2.58%
3,CCOC(=O)CNC(=O)N1c2ccccc2Sc2ccccc21,-1.84%
4,Cc1n[nH]c(=O)nc1N/N=C/c1cccs1,-6.4%
5,COc1ccc(C(=S)Nc2ccccc2)cc1,-4.07%
6,O=C(NC(=O)N1CCSCC1)c1c(Cl)cccc1Cl,3.73%
7,CCN=c1sc(C(=O)Nc2ccccc2)c(C)n1CC,1.57%
8,O=C(Nn1cnc2ccccc2c1=O)c1ccc([N+](=O)[O-])cc1Cl,-1.3%
9,CCOc1cc(CNCCN(C)C)c(Cl)cc1OCC(=O)NCCc1ccccc1,-1.03%
10,Cc1nnsc1C(=O)NCc1c(F)cccc1Cl,72.6% (active)
11,Cc1nnsc1C(=O)N/N=C/c1ccccc1Cl,3.7%
12,Cc1nc(-c2ccccc2)cn2c1nc1ccccc12,0.981%
13,COc1cc(OC)cc(-c2cc3nc(C4CCN(C(=O)OC(C)(C)C)CC4)cc(=O)n3[nH]2)c1,1.03%
14,CC(C)CNC(=O)C(=O)NCc1ccccc1,1.96%
15,C=CCNC(=O)c1sc(SC)cc1-c1ccc(Cl)cc1,-2.68%
16,CCC1CO/C(=C(\C(=C(Cl)Cl)N2CCOCC2)[N+](=O)[O-])N1 (stereo not given),0.241%
17,COc1ccccc1CNC(=O)CN1CCC(n2cnc3cc(F)ccc32)CC1,4.48%
18,O=C(CSc1nnc(-c2ccncc2)o1)NCc1ccc(Cl)cc1,3.12%
19,Oc1ccccc1C=NC1CCCCC1N=Cc1ccccc1O (stereo not given),0.233%
20,O=C(NC(=S)Nc1cccc(-c2ccc(CO)o2)c1)c1cccs1,-0.171%
21,O=C(O)c1n[nH]nc1-c1ccccc1,-0.36%
22,Cc1nonc1C(=O)N/N=C/c1ccc(O)cc1,1.53%
23,O=C(c1ccc(S(=O)(=O)c2ccccc2)cc1)N1CCCCCC1,1.36%
24,O=c1cc(N2CCCCC2)c(-c2ccccc2)nn1Cc1cccc(F)c1,-0.813%

row,Compound,activation (protection from cell death)
1,CCc1cccc(CC)c1NC(=S)Nc1ccc2cn[nH]c2c1,-5.25%
2,C=CCn1c(P(C)(=O)O)nc2ccccc21,1.54% and 0.149%
3,CCOC(=O)C1=C(c2ccccc2)NC(=S)NC1c1ccc(Cl)cc1 (stereo not given),-2.28%
4,CN(C)CCCn1c(SCCN2C(=O)c3ccccc3C2=O)nc2ccccc2c1=O,0.858%
5,COc1ccc(Cl)cc1NC(=O)[C@@H]1CCCN1C(=O)c1cccs1,2.67%
6,CCOC(=O)C(=O)C1C(=O)Nc2ccccc21 (stereo not given),-0.27%
7,COc1cccc(C2c3[nH]c4ccccc4c3CCN2Cc2cccc(C)n2)c1 (stereo not given),0.616%
8,CCn1c2ccccc2c2cc(NC(=O)C/C(C)=N/NC(=O)c3ccccc3N)ccc21,-9.27%
9,O=C(Nc1ccccc1-c1ccccc1)c1cccs1,-1.99%
10,COc1ccc(OC)c(-c2c(=O)n(OCc3ccccc3Br)c3ccccc3[n+]2[O-])c1,0.8%
11,FC(F)(F)c1cc(C(F)(F)F)c2ccc(N3CCN(c4ccccc4)CC3)nc2n1,-0.212%
12,NC(=O)c1ccc(NC(=O)COC(=O)C(Cc2ccccc2)NC(=O)c2ccccc2)cc1 (stereo not given),0.97%
13,CCOc1ccc(NC(=O)C2CC(=O)N=C(N)S2)cc1 (stereo not given),0.442%
14,CN(C(=O)COc1ncnc2c1cnn2-c1ccccc1)C1CCCCC1,-0.83%
15,CCCCN(C)CCNC(=O)CSCc1ccc(C)cc1,1.41%
16,CCNc1ccc(C(=O)OCC(=O)N2c3ccccc3NC(=O)C2(C)C)cc1[N+](=O)[O-],1.58%
17,C=C1C2C[C@H](O)C(C)(C)[C@@]2(O)[C@H](O)C[C@]23C[C@@](C)(O)[C@H](CC[C@H]12)[C@H]3O (stereo not given in full),1.07%
18,COc1cc(OC)cc(/C(N)=N/O)c1,4.62%
19,Cc1ccc(C2NC(=S)NC3=C2N2CCC3CC2)cc1 (stereo not given),1.6%
20,Oc1ccc(/C=N/Nc2ccc(C(F)(F)F)cn2)cc1O,30.8%
21,O=C1OCC2=C1C(c1ccccc1)CC(=O)N2c1cccc(F)c1 (stereo not given),-0.757%
22,Cc1ccccc1-n1nc(C)c2c1N=C1C(Cl)=CC(Cl)=CN1C2c1ccc(C(=O)O)cc1 (stereo not given),1.37%
23,CCCN(CC(=O)Nc1ccc(C(N)=O)cc1)CC(=O)Nc1ccccc1C,8.38%
